# Measurements as given in publication PMC8384837, “Expanding the binding specificity for RNA recognition by a PUF domain”.
# Experiments:
# Experiment in all cases: yeast three-hybrid, YBZ-1, SC-Leu-His + 0.5 mM 3-AT, 4 days
# Settings in all cases: tags: N-Gal4 AD-HA kept; label: inside an RPR1-promoter hybrid RNA with tandem MS2 sites; ssRNA
# [1] = biological target: PUM1 PUF domain R1-NWS (Homo sapiens, UniProt Q14671 828-1176, S863N;R864W;Q867S)
# Outline: (§1)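 Sequencing with Illumina followed PCR amplification of the repeat regions from transformants grown four days on SC-Leu (input) or SC-Leu-His + 0.5 mM 3-AT (selection). The transformants were strain YBZ-1 with a LexA–MS2 coat fusion and a HIS3 reporter, carrying Pumilio-1 PUF domain libraries and matching RNA elements. The interaction score is the log change in variant frequency from input to selection, computed in log2 with a pseudocount of 1 for absent variants.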
# [2] = biological target: PUM1 PUF domain R1-QVK (Homo sapiens, UniProt Q14671 828-1176, S863Q;R864V;Q867K)
# Outline: as §1
# [3] = biological target: PUM1 PUF domain R8-VYK (Homo sapiens, UniProt Q14671 828-1176, N1122V;Q1126K)
# Outline: as §1
# [4] = biological target: PUM1 PUF domain R4-SNL (Homo sapiens, UniProt Q14671 828-1176, N971S;H972N;Q975L)
# Outline: as §1
# [5] = biological target: PUM1 PUF domain R4-EYM (Homo sapiens, UniProt Q14671 828-1176, N971E;H972Y;Q975M)
# Outline: as §1
sequence,measurement,setting,value
GGCUAGAACUAGUGGAUCCCCCGGCGCCCGGCGGCUCGAGCCCGGGUAAGUGUAAAUUGUCUGCAUGCCGCCGGGCGCCAUGCCUGCAGGUCGACUCUAGAAAACAUG,binding signal,[1],5.3 log2 enrichment (interaction score)
same,binding signal,[2],0.46 log2 enrichment (interaction score)
GGCUAGAACUAGUGGAUCCCCCGGCGCCCGGCGGCUCGAGCCCGGGUAAGCGUAAAUAGUCUGCAUGCCGCCGGGCGCCAUGCCUGCAGGUCGACUCUAGAAAACAUG,binding signal,[3],4.78 log2 enrichment (interaction score)
GGCUAGAACUAGUGGAUCCCCCGGCGCCCGGCGGCUCGAGCCCGGGUAAGUGUACAUAGUCUGCAUGCCGCCGGGCGCCAUGCCUGCAGGUCGACUCUAGAAAACAUG,binding signal,[4],1.34 log2 enrichment (interaction score)
same,binding signal,[5],2.59 log2 enrichment (interaction score)
